Assay results published in PubChem BioAssay (EPA / NIEHS).
Inconclusive results are not listed. Activity calls are given as the source filed them. How the source made its calls: active means hit-call score of the fitted dose curve at least 0.9, where 1 is the maximum; inconclusive means response in the unintended direction; inactive means score below 0.9.

How the values were obtained:
[1] = ATG_M_19_XSP1: Attagene TRANS-FACTORIAL Multi-Species (XSP1) HepG2 Assay for M19 Transcription Factor (Internal Marker) (AID 2283798)
Method in brief: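 HepG2 cells transiently transfected with multiplexed GAL4-UAS reporter units, dosed 24 h with 3 nM 6-alpha-fluorotestosterone present for partial AR stimulation. Reporter mRNA measured by RT-PCR with capillary electrophoresis; gain-of-signal fitted relative to DMSO.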

[2] = ATG_M_32_XSP1: Attagene TRANS-FACTORIAL Multi-Species (XSP1) HepG2 Assay for M32 Transcription Factor (Internal Marker) (AID 2283799)
Method in brief: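 HepG2 cells transiently transfected with multi-species TRANS reporter units, dosed 24 h with 3 nM 6-alpha-fluorotestosterone present. Internal-marker reporter mRNA quantified by RT-PCR and capillary electrophoresis; positive-direction fit versus DMSO.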

[3] = system: zebrafish Peroxisome Proliferator-activated Receptor gamma (PPARg), gene 557037; test: ATG_zfPPARg_XSP1: Attagene TRANS-FACTORIAL Multi-Species (XSP1) HepG2 Assay for zebrafish Peroxisome Proliferator-activated Receptor gamma (PPARg) (AID 2283801)
Method in brief: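 HepG2 cells transiently transfected with GAL4-UAS reporter units including a zebrafish PPARg–GAL4 chimera, dosed 24 h with 3 nM 6-alpha-fluorotestosterone present. Reporter mRNA quantified by RT-PCR, FAM labelling, HpaI digestion and capillary electrophoresis; induction versus DMSO.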

[4] = molecular target: mouse Peroxisome Proliferator-activated Receptor gamma (PPARg), Pparg (gene 19016) (UniProt P37238); test: ATG_mPPARg_XSP1: Attagene TRANS-FACTORIAL Multi-Species (XSP1) HepG2 Assay for mouse Peroxisome Proliferator-activated Receptor gamma (PPARg) (AID 2283802)
Method in brief: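 HepG2 cells transiently transfected with GAL4-UAS reporter units driven by mouse PPARg–GAL4 chimera; 3 nM 6-alpha-fluorotestosterone present. After 24 h dosing, reporter mRNA quantified by RT-PCR, fluorescent labelling and capillary electrophoresis; gain of signal versus DMSO.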

[5] = molecular target: Nuclear receptor subfamily 1 group I member 2 (Mus musculus) (UniProt O54915); test: ATG_mPXR_XSP1: Attagene TRANS-FACTORIAL Multi-Species (XSP1) HepG2 Assay for mouse Pregnane X Receptor (PXR) (AID 2283803)
Method in brief: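 Transiently transfected HepG2 cells expressing a receptor-Gal4 chimera drive a GAL4-UAS reporter; 3 nM 6-alpha-fluorotestosterone included. Reporter mRNA read 24 h post-dose by RT-PCR and capillary electrophoresis; gain of signal relative to DMSO.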

[6] = molecular target: GAL4 Transcription Factor (Internal Marker), GAL4 (gene 855828) (UniProt P04386); test: ATG_GAL4_XSP1: Attagene TRANS-FACTORIAL Multi-Species (XSP1) HepG2 Assay for GAL4 Transcription Factor (Internal Marker) (AID 2283789)
Experimental: (§1) ATG_XSP1_multi-species_TRANS is a cell-based, multiplexed assay created by modifying the existing Attagene TRANS-FACTORIAL system to include a panel of nuclear receptors from some or all the following species: human (Homo sapiens), mouse (Mus musculus), frog (Xenopus laevis), zebrafish (Danio rerio), chicken (Gallus gallus), and turtle (Chrysemys picta). The ECOTOX-FACTORIAL format uses HepG2, a human liver cell line, with measurements taken at 24 hours after chemical dosing in a 24-well plate. Xsp1 included 3 nM 6-alpha-fluorotestosterone to partially stimulate the androgen receptor.ATG_GAL4_XSP1 is one of 29 assay components measured or calculated from the ATG_XSP1_multi-species_TRANS assay. It is designed to make measurements of mRNA induction, a form of inducible reporter, as detected with fluorescence intensity signals by Reverse transcription polymerase chain reaction (RT-PCR) and Capillary electrophoresis technology.This assay endpoint, ATG_GAL4_XSP1, was analyzed in the positive analysis fitting direction relative to DMSO as the negative control and baseline of activity. […] Furthermore, this assay endpoint can be referred to as a secondary readout, because this assay has produced multiple assay endpoints where this one serves a background control function. […]

[7] = ATG_M_06_XSP1: Attagene TRANS-FACTORIAL Multi-Species (XSP1) HepG2 Assay for M06 Transcription Factor (Internal Marker) (AID 2283790)
Experimental: as §1, with “receptor.ATG_M_06_XSP1” for “receptor.ATG_GAL4_XSP1”, “ATG_M_06_XSP1,” for “ATG_GAL4_XSP1,”

[8] = ATG_M_61_XSP1: Attagene TRANS-FACTORIAL Multi-Species (XSP1) HepG2 Assay for M61 Transcription Factor (Internal Marker) (AID 2283797)
Method in brief: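 HepG2 cells transiently transfected with multiplexed GAL4-driven reporter units, dosed 24 h with 3 nM 6-alpha-fluorotestosterone present. Reporter mRNA quantified by RT-PCR, 6-FAM labelling, HpaI digestion and capillary electrophoresis; internal-marker background control, gain of signal versus DMSO.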

[9] = molecular target: Peroxisome proliferator-activated receptor gamma (Homo sapiens) (UniProt P37231); test: ATG_hPPARg_XSP1: Attagene TRANS-FACTORIAL Multi-Species (XSP1) HepG2 Assay for human Peroxisome Proliferator-activated Receptor gamma (PPARg) (AID 2283800)
Method in brief: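 HepG2 cells transiently transfected with GAL4-UAS reporter units carrying chimeric NR-Gal4 proteins; 3 nM 6-alpha-fluorotestosterone present. After 24 h dosing, reporter mRNA quantified by RT-PCR and capillary electrophoresis; gain of signal relative to DMSO.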

[10] = molecular target: frog Thyroid hormone Receptor alpha (TRa), thra-a (gene 397942) (UniProt P15204); test: ATG_frTRa_XSP1: Attagene TRANS-FACTORIAL Multi-Species (XSP1) HepG2 Assay for frog Thyroid hormone Receptor alpha (TRa) (AID 2283804)
Experimental: ATG_XSP1_multi-species_TRANS is a cell-based, multiplexed assay created by modifying the existing Attagene TRANS-FACTORIAL system to include a panel of nuclear receptors from some or all the following species: human (Homo sapiens), mouse (Mus musculus), frog (Xenopus laevis), zebrafish (Danio rerio), chicken (Gallus gallus), and turtle (Chrysemys picta). The ECOTOX-FACTORIAL format uses HepG2, a human liver cell line, with measurements taken at 24 hours after chemical dosing in a 24-well plate. Xsp1 included 3 nM 6-alpha-fluorotestosterone to partially stimulate the androgen receptor.ATG_frTRa_XSP1 is one of 29 assay components measured or calculated from the ATG_XSP1_multi-species_TRANS assay. It is designed to make measurements of mRNA induction, a form of inducible reporter, as detected with fluorescence intensity signals by Reverse transcription polymerase chain reaction (RT-PCR) and Capillary electrophoresis technology.The assay endpoint ATG_frTRa_XSP1 was analyzed in the positive analysis fitting direction relative to DMSO as the negative control and baseline of activity. Using a type of inducible reporter, measures of mRNA for gain-of-signal activity can be used to understand the reporter gene at the transcription factor-level as they relate to the gene TR. Furthermore, this assay endpoint can be referred to as a primary readout, because this assay has produced multiple assay endpoints where this one serves a reporter gene function. […]
Human liver HepG2 cells are transiently transfected with multiple reporter transcription units (MRTUs) in 6-well plates using FuGene 6 reagent (Roche; 3 ml FuGene/1 mg DNA). […] A major difference between the CIS and TRANS system is that in CIS activities of endogenous TFs are measured, whereas the TRANS assay evaluates changes in activities of exogenous, chimeric NR-Gal4 proteins. […] The fragments were purified using Qiaquick PCR columns (Qiagen), analyzed on an ABI 3130xL genetic analyzer (Applied Biosystems) with peak positions identified by using a set of X-rhodamine (ROX)-labeled MapMarker1000 molecular weight standards (BioVentures). […]

Measured: AC50

Nuclear receptor subfamily 1 group I member 2 (Mus musculus), sequence (O54915 whole entry, looked up, the tested form may be a part): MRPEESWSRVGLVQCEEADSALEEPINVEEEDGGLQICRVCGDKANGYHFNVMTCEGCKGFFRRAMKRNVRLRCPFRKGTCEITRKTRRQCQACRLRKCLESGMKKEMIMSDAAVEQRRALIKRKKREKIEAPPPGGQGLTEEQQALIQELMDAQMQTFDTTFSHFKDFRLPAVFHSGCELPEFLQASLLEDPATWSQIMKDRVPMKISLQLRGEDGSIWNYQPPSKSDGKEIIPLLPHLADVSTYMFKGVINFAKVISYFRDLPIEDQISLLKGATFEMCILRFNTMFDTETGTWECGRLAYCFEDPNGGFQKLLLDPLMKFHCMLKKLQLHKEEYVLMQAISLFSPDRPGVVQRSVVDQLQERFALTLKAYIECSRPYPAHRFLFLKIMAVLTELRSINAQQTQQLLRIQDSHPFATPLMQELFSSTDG
mouse Peroxisome Proliferator-activated Receptor gamma (PPARg), Pparg (gene 19016), sequence (P37238 whole entry, looked up, the tested form may be a part): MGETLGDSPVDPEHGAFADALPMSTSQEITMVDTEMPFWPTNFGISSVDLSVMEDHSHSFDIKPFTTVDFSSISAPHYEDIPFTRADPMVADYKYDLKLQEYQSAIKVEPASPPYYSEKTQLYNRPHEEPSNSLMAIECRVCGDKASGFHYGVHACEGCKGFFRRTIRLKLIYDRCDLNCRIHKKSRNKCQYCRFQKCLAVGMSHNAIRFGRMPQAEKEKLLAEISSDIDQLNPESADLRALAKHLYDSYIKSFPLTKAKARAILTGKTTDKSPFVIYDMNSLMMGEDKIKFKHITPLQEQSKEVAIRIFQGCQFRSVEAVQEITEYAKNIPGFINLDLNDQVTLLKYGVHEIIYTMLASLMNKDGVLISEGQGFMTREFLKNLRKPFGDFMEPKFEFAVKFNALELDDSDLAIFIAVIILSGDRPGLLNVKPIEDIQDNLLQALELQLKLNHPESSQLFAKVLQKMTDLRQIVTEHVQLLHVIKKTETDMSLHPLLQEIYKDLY
frog Thyroid hormone Receptor alpha (TRa), thra-a (gene 397942), sequence (P15204 whole entry, looked up): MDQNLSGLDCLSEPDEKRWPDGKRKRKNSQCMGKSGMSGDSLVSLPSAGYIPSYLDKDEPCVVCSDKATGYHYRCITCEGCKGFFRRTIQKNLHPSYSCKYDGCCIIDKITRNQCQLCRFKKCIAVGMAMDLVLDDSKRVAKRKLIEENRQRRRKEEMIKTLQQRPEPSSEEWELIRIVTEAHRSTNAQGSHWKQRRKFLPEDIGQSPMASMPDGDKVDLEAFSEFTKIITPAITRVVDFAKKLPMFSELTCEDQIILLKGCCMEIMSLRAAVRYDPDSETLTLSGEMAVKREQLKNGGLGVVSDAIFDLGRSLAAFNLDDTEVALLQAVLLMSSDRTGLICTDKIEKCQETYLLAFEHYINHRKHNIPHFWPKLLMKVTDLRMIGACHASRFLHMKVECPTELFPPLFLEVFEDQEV
GAL4 Transcription Factor (Internal Marker), GAL4 (gene 855828), sequence (P04386 whole entry, looked up, the tested form may be a part): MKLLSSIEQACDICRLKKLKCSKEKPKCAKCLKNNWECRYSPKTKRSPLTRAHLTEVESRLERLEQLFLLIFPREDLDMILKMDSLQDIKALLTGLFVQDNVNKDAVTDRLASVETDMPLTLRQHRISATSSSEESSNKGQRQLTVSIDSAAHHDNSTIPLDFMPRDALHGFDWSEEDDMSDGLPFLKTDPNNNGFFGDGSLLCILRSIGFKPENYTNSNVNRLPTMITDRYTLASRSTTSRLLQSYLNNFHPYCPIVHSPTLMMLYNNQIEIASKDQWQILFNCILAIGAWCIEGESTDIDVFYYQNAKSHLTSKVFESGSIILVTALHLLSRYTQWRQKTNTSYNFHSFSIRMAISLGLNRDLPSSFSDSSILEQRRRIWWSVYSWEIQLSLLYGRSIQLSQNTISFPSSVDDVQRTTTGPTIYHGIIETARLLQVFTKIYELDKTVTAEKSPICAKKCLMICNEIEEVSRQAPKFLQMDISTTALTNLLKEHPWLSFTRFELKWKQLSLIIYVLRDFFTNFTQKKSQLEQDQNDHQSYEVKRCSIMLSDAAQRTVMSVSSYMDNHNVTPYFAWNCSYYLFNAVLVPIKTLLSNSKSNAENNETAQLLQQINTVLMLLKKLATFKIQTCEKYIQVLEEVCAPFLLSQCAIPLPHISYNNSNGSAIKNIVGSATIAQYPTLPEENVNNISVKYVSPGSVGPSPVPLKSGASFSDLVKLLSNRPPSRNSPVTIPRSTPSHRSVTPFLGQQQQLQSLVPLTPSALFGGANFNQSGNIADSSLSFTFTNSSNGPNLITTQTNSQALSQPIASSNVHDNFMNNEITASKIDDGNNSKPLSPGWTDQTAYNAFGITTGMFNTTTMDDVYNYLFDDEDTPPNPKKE
Peroxisome proliferator-activated receptor gamma (Homo sapiens), sequence (P37231 whole entry, looked up, the tested form may be a part): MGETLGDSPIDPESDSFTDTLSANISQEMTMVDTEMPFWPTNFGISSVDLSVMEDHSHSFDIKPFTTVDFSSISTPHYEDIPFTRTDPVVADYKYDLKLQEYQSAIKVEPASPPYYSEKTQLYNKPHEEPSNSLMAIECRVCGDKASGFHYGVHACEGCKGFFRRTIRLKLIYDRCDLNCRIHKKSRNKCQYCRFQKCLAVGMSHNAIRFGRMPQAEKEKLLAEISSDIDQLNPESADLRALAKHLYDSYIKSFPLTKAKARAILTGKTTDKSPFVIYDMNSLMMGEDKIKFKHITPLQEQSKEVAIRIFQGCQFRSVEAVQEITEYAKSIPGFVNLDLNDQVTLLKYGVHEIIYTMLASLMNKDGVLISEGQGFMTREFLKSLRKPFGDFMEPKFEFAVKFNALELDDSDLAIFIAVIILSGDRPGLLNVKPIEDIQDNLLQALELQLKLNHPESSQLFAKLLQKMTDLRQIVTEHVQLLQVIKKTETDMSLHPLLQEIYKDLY

CCCCOC(=O)c1ccccc1C(=O)OCc1ccccc1
inactive: [1] | [2] | [3]
active: [4] 9.86 µM | [5] 3.81 µM

CCCCCOC(=O)c1ccccc1C(=O)OCCCCC
inactive: [6] | [7] | [8] | [2] | [3]
active: [9] 31.9 µM | [4] 37.6 µM | [5] 5.96 µM

Clc1ccc(C(c2ccc(Cl)cc2)C(Cl)Cl)cc1
active: [4] 50.3 µM | [5] 24.6 µM
inactive: [6] | [1] | [2] | [3]

CCC[CH2][Sn]([Cl])([CH2]CCC)[CH2]CCC
inactive: [1] | [3] | [10]

Clc1ccc(C(c2ccc(Cl)cc2)C(Cl)(Cl)Cl)cc1
active: [3] 100 µM | [4] 67.5 µM | [5] 2.67 µM
inactive: [1] | [2] | [10]

C[C@]12C=CC3=C4CCC(=O)C=C4CC[C@H]3[C@@H]1CC[C@@H]2O
inactive: [1] | [2] | [10]
